# Results as given in the supplement of paper PMC8728848.
# Shown is part of a subset that was picked to be rich in the strongest signals.
# B1: PpFlo3 (Pichia pastoris) (protein)
# chain: MGSSHHHHHHSSGLVPRGSHMQESGNGTTSDTAYACDIGATPFDGFNATIYQYQASDDNSIQDPVFMSTGYLQRNQLHSTTGVTNPGFNIFTAGVATTTLYGIPNVNYQNMLLELKGYFRADASGNYGLSLRNIDDSAILFFGRETAFECCNENLIPLDEAPTDYSLFTIKEGEASTNPDSYTYTQYLEAGRYYPVRTFFANIRTRAVFNFTMTLPDGSELTDFQNYIFQFGALNQ
# Assays:
# Test in all cases: glycan array binding signal (z-score within array); higher = stronger binding
# Details in all cases: glycan notation: IUPAC condensed, linker removed
# [1] = biological target: Fuc(a1-2)Gal(b1-3)GalNAc
# Outline: (§1)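 Columns mapping to the same glycan were averaged after glycan names were converted to IUPAC-condensed notation. The data come from 3228 arrays in the Consortium for Functional Glycomics database, limited to those with an available protein sequence. Binding is reported as a within-array Z-score averaged across arrays of one protein sequence and across linkers.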
# [2] = biological target: Fuc(a1-2)Gal(b1-3)GalNAc(a1-3)[Fuc(a1-2)]Gal(b1-4)GlcNAc
# Outline: as §1
# [3] = biological target: Fuc(a1-2)Gal(b1-4)GlcNAc
# Outline: as §1
# [4] = biological target: Fuc(a1-2)Gal(b1-4)GlcNAc(b1-2)Man(a1-3)[Fuc(a1-2)Gal(b1-4)GlcNAc(b1-2)Man(a1-6)]Man(b1-4)GlcNAc(b1-4)[Fuc(a1-6)]GlcNAc
# Outline: as §1
# [5] = biological target: Fuc(a1-2)Gal(b1-4)[Fuc(a1-3)]GlcNAc
# Outline: as §1
# [6] = biological target: Fuc(a1-2)Gal(b1-4)[Fuc(a1-3)]GlcNAc(b1-3)Gal(b1-4)[Fuc(a1-3)]GlcNAc(b1-3)Gal(b1-4)[Fuc(a1-3)]GlcNAc
# Outline: as §1
# [7] = biological target: Fuc(a1-2)Gal6S(b1-4)Glc
# Outline: as §1
# [8] = biological target: Fuc(a1-2)[Gal(a1-3)]Gal(b1-3)GlcNAc(b1-2)Man(a1-3)[Fuc(a1-2)[Gal(a1-3)]Gal(b1-3)GlcNAc(b1-2)Man(a1-6)]Man(b1-4)GlcNAc(b1-4)GlcNAc
# Outline: as §1
# [9] = biological target: Fuc(a1-2)[GalNAc(a1-3)]Gal
# Outline: as §1
# [10] = biological target: Fuc(a1-2)[GalNAc(a1-3)]Gal(b1-3)GlcNAc(b1-3)GalNAc
# Outline: as §1
# [11] = biological target: Fuc(a1-2)[GalNAc(a1-3)]Gal(b1-4)GlcNAc(b1-3)Gal(b1-4)GlcNAc(b1-3)Gal(b1-4)GlcNAc
# Outline: as §1
# [12] = biological target: Fuc(a1-3)[Gal(b1-4)]GlcNAc(b1-4)Gal(b1-4)[Fuc(a1-3)]GlcNAc
# Outline: as §1
# [13] = biological target: Fuc(a1-3)[Gal(b1-4)]GlcNAc(b1-6)GalNAc
# Outline: as §1
# [14] = biological target: Gal(a1-4)Gal(b1-4)GlcNAc
# Outline: as §1
# [15] = biological target: Gal(b1-3)GlcNAc
# Outline: as §1
# [16] = biological target: Gal(b1-3)GlcNAc(b1-3)GalNAc
# Outline: as §1
# [17] = biological target: Gal(b1-4)Glc6S
# Outline: as §1
# [18] = biological target: Gal(b1-4)GlcNAc(b1-2)Man(a1-3)[Man(a1-6)]Man(b1-4)GlcNAc(b1-4)GlcNAc
# Outline: as §1
# [19] = biological target: Gal(b1-6)Gal
# Outline: as §1
# [20] = biological target: Gal3S(b1-3)[Fuc(a1-4)]GlcNAc
# Outline: as §1
# [21] = biological target: Gal3S6S(b1-4)GlcNAc
# Outline: as §1
# [22] = biological target: Gal3S6S(b1-4)GlcNAc6S
# Outline: as §1
# [23] = biological target: GalNAc(b1-3)GalNAc
# Outline: as §1
# [24] = biological target: Glc(a1-4)Glc(a1-4)Glc(a1-4)Glc
# Outline: as §1
# [25] = biological target: Glc(b1-4)Glc
# Outline: as §1
# [26] = biological target: GlcNAc(b1-2)[GlcNAc(b1-4)]Man(a1-3)[GlcNAc(b1-2)Man(a1-6)]Man(b1-4)GlcNAc(b1-4)GlcNAc
# Outline: as §1
# [27] = biological target: GlcNAc(b1-3)Gal(b1-4)Glc
# Outline: as §1
# [28] = biological target: GlcNAc(b1-3)GalNAc
# Outline: as §1
# [29] = biological target: GlcNAc(b1-3)Man
# Outline: as §1
# [30] = biological target: GlcNAc(b1-3)[GlcNAc(b1-6)]GalNAc
# Outline: as §1
# [31] = biological target: Man(a1-2)Man(a1-6)[Man(a1-3)]Man(a1-6)[Man(a1-2)Man(a1-2)Man(a1-3)]Man(b1-4)GlcNAc(b1-4)GlcNAc
# Outline: as §1
# [32] = biological target: Neu5Ac(a2-3)Gal
# Outline: as §1
# [33] = biological target: Neu5Ac(a2-3)Gal(b1-4)[Fuc(a1-3)]GlcNAc(b1-3)Gal(b1-4)[Fuc(a1-3)]GlcNAc(b1-3)Gal(b1-4)[Fuc(a1-3)]GlcNAc
# Outline: as §1
# [34] = biological target: Neu5Ac(a2-3)[GalNAc(b1-4)]Gal(b1-4)GlcNAc
# Outline: as §1
# [35] = biological target: Neu5Ac(a2-6)Gal(b1-4)GlcNAc
# Outline: as §1
# [36] = biological target: Neu5Ac(a2-6)Gal(b1-4)GlcNAc(b1-2)Man(a1-3)[Man(a1-6)]Man(b1-4)GlcNAc(b1-4)GlcNAc
# Outline: as §1
# [37] = biological target: Neu5Ac(a2-6)Gal(b1-4)GlcNAc(b1-2)Man(a1-6)[GlcNAc(b1-2)Man(a1-3)]Man(b1-4)GlcNAc(b1-4)GlcNAc
# Outline: as §1
# [38] = biological target: Neu5Ac(a2-8)Neu5Ac(a2-3)Gal(b1-3)GalNAc(b1-4)[Neu5Ac(a2-8)Neu5Ac(a2-3)]Gal(b1-4)Glc
# Outline: as §1
# [39] = biological target: Neu5Ac9Ac(a2-3)Gal(b1-3)GlcNAc
# Outline: as §1
# [40] = biological target: Neu5Gc(a2-3)Gal(b1-4)Glc
# Outline: as §1
binder,measurement,setting,value
B1,glycan array binding signal (z-score),[1],-0.256
same,glycan array binding signal (z-score),[2],-0.217
same,glycan array binding signal (z-score),[3],-0.242
same,glycan array binding signal (z-score),[4],-0.263
same,glycan array binding signal (z-score),[5],4.84
same,glycan array binding signal (z-score),[6],4.32
same,glycan array binding signal (z-score),[7],-0.279
same,glycan array binding signal (z-score),[8],-0.259
same,glycan array binding signal (z-score),[9],-0.298
same,glycan array binding signal (z-score),[10],-0.014
same,glycan array binding signal (z-score),[11],-0.303
same,glycan array binding signal (z-score),[12],2.75
same,glycan array binding signal (z-score),[13],-0.238
same,glycan array binding signal (z-score),[14],-0.139
same,glycan array binding signal (z-score),[15],-0.201
same,glycan array binding signal (z-score),[16],-0.296
same,glycan array binding signal (z-score),[17],4.38
same,glycan array binding signal (z-score),[18],-0.233
same,glycan array binding signal (z-score),[19],-0.281
same,glycan array binding signal (z-score),[20],5.08
same,glycan array binding signal (z-score),[21],-0.27
same,glycan array binding signal (z-score),[22],-0.269
same,glycan array binding signal (z-score),[23],5.1
same,glycan array binding signal (z-score),[24],-0.242
same,glycan array binding signal (z-score),[25],-0.246
same,glycan array binding signal (z-score),[26],4.67
same,glycan array binding signal (z-score),[27],-0.291
same,glycan array binding signal (z-score),[28],-0.266
same,glycan array binding signal (z-score),[29],6.76
same,glycan array binding signal (z-score),[30],1.75
same,glycan array binding signal (z-score),[31],-0.271
same,glycan array binding signal (z-score),[32],-0.283
same,glycan array binding signal (z-score),[33],-0.266
same,glycan array binding signal (z-score),[34],-0.272
same,glycan array binding signal (z-score),[35],-0.282
same,glycan array binding signal (z-score),[36],-0.281
same,glycan array binding signal (z-score),[37],4.82
same,glycan array binding signal (z-score),[38],-0.017
same,glycan array binding signal (z-score),[39],-0.267
same,glycan array binding signal (z-score),[40],-0.276
